# Bioassay records deposited in PubChem BioAssay by Sanford-Burnham Center for Chemical Genomics.
# Mac1 fbg inh = blocks human CD11b/CD18 adhesion to fibrinogen | P05107+P11215 | K562 CD11b/CD18 adhesion to fibrinogen, ATPlite luminescence; Mn2+ added to activate the integrin | actives 0.54% (n = 93,000) | inhibition, % at 10 µM;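 active = primary inhibition of 50% or more at 10 µM, then 40% or more on retest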
# CYP2C19 inhib = human CYP2C19 inhibition; CYP2C19 Supersomes, luciferin-H EGE luminescence, 30 min; actives 21% (n = 96,000); AID 778; inhibition, % at 5 µM;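 active = CYP2C19 inhibition above a set limit at 5 µM in the primary screen, cut at about 50% in these data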;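 also: plate controls were negative control wells for no effect and 2.5 mM tranylcypromine positive control for full effect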
# Target sequence (P33261 whole entry, looked up): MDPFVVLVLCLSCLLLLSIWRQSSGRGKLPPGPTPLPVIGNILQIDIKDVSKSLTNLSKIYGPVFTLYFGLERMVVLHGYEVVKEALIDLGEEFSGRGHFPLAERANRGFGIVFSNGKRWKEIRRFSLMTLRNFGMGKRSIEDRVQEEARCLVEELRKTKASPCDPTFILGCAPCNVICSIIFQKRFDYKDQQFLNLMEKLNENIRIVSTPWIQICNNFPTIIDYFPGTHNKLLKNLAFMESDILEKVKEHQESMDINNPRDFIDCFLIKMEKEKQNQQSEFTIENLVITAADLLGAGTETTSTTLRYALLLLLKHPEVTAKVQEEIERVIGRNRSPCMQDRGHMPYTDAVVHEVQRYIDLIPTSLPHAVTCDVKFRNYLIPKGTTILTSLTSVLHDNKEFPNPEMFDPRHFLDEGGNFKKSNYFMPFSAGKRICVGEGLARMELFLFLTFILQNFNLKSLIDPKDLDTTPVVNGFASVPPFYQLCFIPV
# CD11b adhes enh = enhancers of human CD11b/CD18 binding to fibrinogen | P05107+P11215 | K562 CD11b/CD18 adhesion to fibrinogen, ATPlite luminescence | activation, % at 10 µM | actives 0.07% (n = 93,000);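 active = 10 µM primary screen giving 50% or more activity, confirmed by 40% or more on retest at that dose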
# CYP2C19 activ = activators of human cytochrome P450 2C19; P33261; recombinant CYP2C19, luciferin-H EGE luminescence; stronger effect = higher value; 0 = fully inhibited enzyme, 1 = untreated enzyme; activation factor at 5 µM; 96,000 tested, under 10 active;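 active = activation factor of at least 2 at 5 µM in the primary screen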;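 also: 0 = wells with 2.5 mM tranylcypromine and 1 = vehicle-only wells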
# CYP2C9 inh = inhibitors of human CYP2C9; P11712; CYP2C9 Supersomes, luciferin-H conversion, luminescence; inhibition, % at 5 µM; actives 20% (n = 96,000);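 active = blocking of liver enzyme CYP2C9 beyond about 50% at 5 µM, limit read from the data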
# CYP2C9 activ = activators of human CYP2C9. P11712. recombinant CYP2C9, luciferin-H conversion, luminescence; stronger effect = higher value; factor 1 = untreated enzyme, 0 = blocked. activation factor at 5 µM. actives 1.4% (n = 96,000);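 active = activation factor of 2 or more for CYP2C9 at a 5 µM dose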;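 also: 0 = sulfaphenazole-blocked wells and 1 = vehicle-only wells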
# The depositor's hits bear a star; · = no result given. Hits are enriched below; roughly 28% of the tested compounds scored in any of these assays.
SMILES,Mac1 fbg inh,CYP2C19 inhib,CD11b adhes enh,CYP2C19 activ,CYP2C9 inh,CYP2C9 activ
CCOc1ccc(C2C=C(c3ccccc3)Nc3nnnn32)cc1 (stereo not given),-7,64*,-4,0.4,62*,0.4
C=CCn1c(SCC(=O)c2cccs2)nc2sc(CC)cc2c1=O,2,-2,1,1,25,0.7
O=C(c1cccnc1)N1CCN(c2ccc([N+](=O)[O-])cc2Cl)CC1,6,·,-4,·,·,·
COc1ccc(-c2nn3c(-c4ccccc4)nnc3s2)cc1,10,74*,5,0.3,70*,0.3
O=C(Cc1n[nH]c(=O)[nH]c1=O)N/N=C/c1ccccc1O,-18,-2,1,1,6,0.9
COc1ccc2c(c1)CCc1c(C(=O)NCCc3ccc(OC)c(OC)c3)noc1-2,-14,33,14,0.7,54*,0.5
O=C(C1Cc2ccccc2CN1S(=O)(=O)c1cccs1)N1CCCCCC1 (stereo not given),-3,82*,-2,0.2,47,0.5
COc1ccccc1C1C2C(=O)N(c3ccccc3)C(=O)C2ON1c1ccccc1 (stereo not given),5,77*,-1,0.2,86*,0.1
Cc1c(C#N)c2ncnc(N)c2n1-c1ccccc1,-2,15,3,0.8,16,0.8
CC1(C)NC(=O)N(CC(O)COc2cccc(F)c2)C1=O (stereo not given),5,69*,4,0.3,45,0.6
Clc1ccc(C(c2nnnn2CCc2ccccc2)N2CCSCC2)cc1 (stereo not given),0,80*,6,0.2,79*,0.2
CCN=C1SC(CC(=O)Nc2ccc(N3CCOCC3)cc2)C(=O)N1CC (stereo not given),-15,16,-10,0.8,14,0.9
O=C(NCc1nnc(SCC(=O)N2CCCc3ccccc32)n1-c1ccccc1)c1cccc2ccccc12,14,·,-5,·,·,·
CCOC(=O)c1c(C)n(C)c2ccc(OCC(O)Cn3c(C)nc4ccccc43)cc12 (stereo not given),16,47,5,0.5,70*,0.3
CC(C)COC(=O)c1cc(=O)[nH]c2ccccc12,-10,-2,1,1,-23,1.2
COc1ccc2nc(SCC(=O)Nc3ccc4sc(C)nc4c3)c(C#N)cc2c1,-46,25,146,0.8,45,0.5
CCCCc1nc(SCC(=O)Nc2ccc(S(N)(=O)=O)cc2)n[nH]1,-23,20,-3,0.8,39,0.6
CCCSc1nnc(Cn2c(=O)sc3ccccc32)n1-c1ccccc1,16,82*,-4,0.2,68*,0.3
Cc1cccc(NC(=O)/C=C/c2cccs2)n1,·,16,·,0.8,3,1
COc1cc(/C=C/C(=O)NNc2c(F)c(F)cc(F)c2F)ccc1OC(F)F,3,73*,-1,0.3,8,0.9
CCSc1nnc(NC(=O)CSc2nnc(-c3c[nH]c4ccccc34)n2CC)s1,0,19,5,0.8,33,0.7
O=C1CSC(c2ccccn2)N1Cc1cn2ccccc2n1 (stereo not given),-7,20,4,0.8,-11,1.1
CCN=C1SC(CC(=O)Nc2ccccc2OCC)C(=O)N1CC (stereo not given),1,76*,2,0.2,-36,1.4
CC(NC(=O)CSc1nnc(COc2ccccc2)o1)c1ccccc1 (stereo not given),2,82*,-1,0.2,46,0.5
CCOC(=O)c1c(C)[nH]c(C(=O)OCC(=O)Nc2cc(C)c(Cl)cc2OC)c1C,-9,6,32,0.9,12,0.9
Cc1cc(C)cc(N(CC(=O)NCC2CCCO2)C(=O)CN2C(=O)COc3ccccc32)c1 (stereo not given),19,21,-3,0.8,49,0.5
C=C(C)CSc1nnc(CCNC(=O)OC(C)(C)C)o1,-3,87*,3,0.1,34,0.7
O=C(CSc1nnc(-c2cccs2)n1Cc1ccco1)Nc1ccc2c(c1)OCO2,4,33,-2,0.7,63*,0.4
CC(C(=O)Nc1cccc([N+](=O)[O-])c1)n1nnc2ccccc21 (stereo not given),·,53*,·,0.5,79*,0.2
